# Source: PubChem BioAssay (EPA / NIEHS)
# Inconclusive results are not listed. Activity calls are given as the source filed them. The calls were made as follows, unless noted: active = hit-call score of the fitted dose curve at least 0.9, where 1 is the maximum; inactive = score below 0.9.
# Tests used:
# [1] = CCTE_Shafer_MEA_acute_AB: CCTE's Alamar Blue Assay for Cytotoxicity in the Neural Acute Assay, Shafer Lab (AID 2284069; active = hit-call score of the fitted dose curve at least 0.9, where 1 is the maximum;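 also: active compounds lower the viability signal compared with DMSO wells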)
# In short: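 Metabolic activity in chemically exposed rat cortical neurons (MEA cultures, day 13/15 post-plating) measured via CellTiter Blue resazurin reduction, 544/590 nm fluorescence; fitted relative to DMSO, with signal loss indicating reduced viability.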
# [2] = CCTE_Shafer_MEA_acute_LDH: CCTE's Lactate Dehydrogenase Assay for Cytotoxicity in the Neural Acute Assay, Shafer Lab (AID 2284086; active = hit-call score of the fitted dose curve at least 0.9, where 1 is the maximum;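 also: active means LDH release rises above DMSO vehicle level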)
# In short: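 LDH released during 40 min compound exposure of primary rat cortical cultures, quantified by absorbance at 490 nm in collected medium. Fitting direction positive versus DMSO vehicle.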
# [3] = CCTE_Shafer_MEA_dev_burst_duration_mean: CCTE's Neural Network Formation Assay for Mean Burst Duration, Shafer Lab (AID 2284045);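 as to AC50: curve fitted for loss meaning shorter burst duration than DMSO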
# In short: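 Mean single-electrode burst duration (first to last spike), averaged over bursting electrodes per well, then integrated as area-under-curve across recordings at days 5, 7, 9 and 12. Rat cortical cultures on MEAs, compound present from plating, refreshed at feeds.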
# [4] = CCTE_Shafer_MEA_dev_interburst_interval_mean: CCTE's Neural Network Formation Assay for Mean Interburst Interval, Shafer Lab (AID 2284046);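 also: well-mean interburst interval of bursting electrodes as AUC over four recording days; curve fitted for decrease in interburst interval relative to DMSO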
# In short: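 Developing rat cortical networks on 48-well MEAs receive compound from the day of plating. Burst intervals from each active electrode are averaged per well, and AUC over the recording days is fitted in the negative direction against DMSO.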
# [5] = CCTE_Shafer_MEA_dev_inter_network_spike_interval_mean: CCTE's Neural Network Formation Assay for Mean Inter-network Spike Interval, Shafer Lab (AID 2284047)
# In short: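 Rat cortical cultures, 1.5 x 10^5 cells/well on 48-well MEA plates; continuous exposure days 0–12, medium and compound refreshed DIV 5, 9. Mean time between consecutive network-spike peaks; AUC across DIV 5/7/9/12; DMSO baseline, negative fitting direction.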
# [6] = CCTE_Shafer_MEA_dev_network_spike_number: CCTE's Neural Network Formation Assay for Number of Network Spikes, Shafer Lab (AID 2284048);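 also: synchronized bursts across electrodes counted on days 5 7 9 12 and integrated as AUC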;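 as to AC50: fit as a loss of signal meaning fewer network spikes than DMSO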
# In short: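 Number of network spikes (coordinated firing across electrodes) recorded on days 5, 7, 9 and 12 and summarised as area under the curve. Rat cortical cultures on MEA, continuous compound exposure with full medium/treatment exchange at DIV 5 and 9.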
# [7] = CCTE_Shafer_MEA_dev_network_spike_peak: CCTE's Neural Network Formation Assay for Mean Number of Electrodes in Network Spike, Shafer Lab (AID 2284049);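 as to AC50: fitted for loss of signal meaning fewer electrodes in network spikes than DMSO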
# In short: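 Rat cortical primary culture, 1.5 x 10^5 cells/well, 48-well MEA (16 electrodes/well). Dosing day 0 through DIV 12, full media/compound exchange DIV 5, 9. AxIS adaptive spike detection; AUC over days 5/7/9/12; loss-of-signal vs DMSO.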
# [8] = CCTE_Shafer_MEA_dev_spike_duration_mean: CCTE's Neural Network Formation Assay for Mean Spike Duration, Shafer Lab (AID 2284051);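 also: mean network spike duration pooled as area under curve over DIV 5 to 12 recordings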;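 as to AC50: potency for a decrease in mean network spike duration versus DMSO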
# In short: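 Readout is the average length of network spikes, clustered firing across electrodes, summed over DIV 5, 7, 9 and 12 as area under the curve. Neurons from rat cortex developed networks on MEA plates under continuous 12-day exposure.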
# [9] = CCTE_Shafer_MEA_dev_network_spike_duration_std: CCTE's Neural Network Formation Assay for Standard Deviation of Network Spike Duration, Shafer Lab (AID 2284052);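 also: hits are decreases in network spike duration SD versus DMSO vehicle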
# In short: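 Read-out is the trapezoidal area-under-the-curve across recordings made on days 5, 7, 9 and 12, fitted in the negative direction against DMSO baseline. Neurons were primary rat cortical cells treated from day 0, with treatment renewed at each feed.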
# [10] = CCTE_Shafer_MEA_dev_per_network_spike_spike_number_mean: CCTE's Neural Network Formation Assay for Mean Number of Spikes in a Network Spike, Shafer Lab (AID 2284053);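 as to AC50: fitted as decrease in spikes per network spike relative to DMSO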
# In short: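 Continuous twelve-day exposure of developing rat cortical networks grown over 16 microelectrodes per well; spontaneous firing is captured at four time points, and the per-network-spike spike number is integrated over development by trapezoidal AUC.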
# [11] = CCTE_Shafer_MEA_dev_per_network_spike_spike_percent: CCTE's Neural Network Formation Assay for Percent of Spikes in a Network Spike, Shafer Lab (AID 2284054)
# In short: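 Metric: fraction of spikes falling in a 0.05 s window at network-spike peaks. Recordings were made on days 5, 7, 9 and 12 and collapsed by trapezoidal AUC. Cultures were rat cortical neurons on MEA plates, dosed continuously from plating, re-dosed at media changes.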
# [12] = UKN5_HCS_SBAD2_cell_viability: Viability Assessment in the University of Konstanz (UKN) Leist Lab Neurite Outgrowth Assay in human iPSC-derived immature Dorsal Root Ganglia Neurons (UKN5) (AID 2284056)
# In short: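 iPSC-derived immature peripheral neurons (SBAD2) seeded on Matrigel with CHIR99021, SU5402 and DAPT, dosed 1 h later for 24 h. Viability from Hoechst H-33342 and calcein-AM live staining, high-content imaging; bidirectional fit versus DMSO.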
# [13] = CCTE_Shafer_MEA_dev_LDH: CCTE's Lactate Dehydrogenase Assay for Cytotoxicity in the Neural Network Formation Assay, Shafer Lab (AID 2284068; active = hit-call score of the fitted dose curve at least 0.9, where 1 is the maximum;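 also: exposure for twelve days from plating with re-dosing on DIV 5 and 9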)
# In short: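 Cytotoxicity companion to network-formation recordings: rat cortical neurons received compound over 12 days of development, re-dosed at DIV 5 and 9 feeds. Viability was inferred from LDH enzyme activity relative to DMSO.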
# [14] = UKN5_HCS_SBAD2_neurite_outgrowth: University of Konstanz (UKN) Leist Lab Neurite Outgrowth Assay in human iPSC-derived immature Dorsal Root Ganglia Neurons (UKN5) (AID 2284070); conditions: actives raise or lower the signal
# In short: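 Neurite area from calcein-AM high-content images after 24 h exposure (staining included), with H-33342 for viability, fitted both directions against DMSO. Cells: thawed immature SBAD2 peripheral neurons, 100.000 cells/cm2, with CHIR99021, SU5402, DAPT; dosing 1 h after seeding.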
# [15] = CCTE_Shafer_MEA_dev_mutual_information_norm: CCTE's Neural Network Formation Assay for Mutual Information Normalization, Shafer Lab (AID 2284091);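 as to AC50: mutual information between electrodes summarised as area under curve across four recording days; potency is for a decrease in mutual information relative to DMSO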
# In short: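 Shared information across electrodes, tracked on days 5, 7, 9 and 12 of network development and collapsed as trapezoidal area under the curve. Rat cortical cultures were treated continuously from plating, with treatment renewed at feeds on DIV 5 and 9; DMSO baseline, negative-direction fit.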
# [16] = CCTE_Shafer_MEA_dev_correlation_coefficient_mean: CCTE's Neural Network Formation Assay for Mean Correlation Coefficient, Shafer Lab (AID 2284093);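 as to AC50: well mean pairwise spike train correlation integrated as AUC over recording days 5 to 12; potency fitted for loss of correlation relative to DMSO vehicle wells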
# In short: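 Read-out: well-mean correlation coefficient of spike trains between electrode pairs, collapsed over four recording days as trapezoidal area-under-the-curve. Developing rat cortical neuron networks grown on MEAs received test chemical continuously from plating.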
# [17] = UKN2_HCS_IMR90_neural_migration: University of Konstanz (UKN) Leist Lab Neural Crest Cell Migration Assay in human induced IMR90 Pluripotent Stem Cells (UKN2) (AID 2284204); conditions: actives raise or lower the signal
# In short: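 High-content imaging of calcein-AM and Hoechst stained cells quantifies migration into a stopper-defined gap after 24 h compound exposure. Neural crest cells from IMR90 iPSC migrated 24 h in EGF/FGF N2-S medium before dosing; DMSO baseline.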
# [18] = CCTE_Shafer_MEA_dev_AB: CCTE's Alamar Blue Assay for Cytotoxicity in the Neural Network Formation Assay, Shafer Lab (AID 2284083; active = hit-call score of the fitted dose curve at least 0.9, where 1 is the maximum;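 also: twelve days of exposure from plating with re-dosing on DIV 5 and 9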)
# In short: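 Fluorescent resazurin reduction serves as the viability read-out, with DMSO as negative control and baseline. Cells were primary rat cortical neurons grown on MEA plates and dosed from day 0 to day 12, treatment renewed on DIV 5 and 9.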
# DIO2 (gene 1734) = test: CCTE_GLTED_hDIO2: CCTE's human Deiodinase 2 (DIO2) Inhibition Assay, Great Lakes Toxicology and Ecology Division (GLTED) Lab (AID 2284050; active = hit-call score of the fitted dose curve at least 0.9, where 1 is the maximum)
# In short: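 Iodide released by human deiodinase 2 over 3 h with test chemical, measured spectrophotometrically via Sandell-Kolthoff cerium/arsenic reaction. Run n=3; inhibition referenced to DMSO.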
# DIO3 (gene 1735) = test: CCTE_GLTED_hDIO3: CCTE's human Deiodinase 3 (DIO3) Inhibition Assay, Great Lakes Toxicology and Ecology Division (GLTED) Lab (AID 2284055; active = hit-call score of the fitted dose curve at least 0.9, where 1 is the maximum;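 also: potency is for inhibition seen as loss of released iodide signal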)
# In short: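 Inhibition is read as reduced iodide release, measured spectrophotometrically by the Sandell-Kolthoff cerium/arsenic reaction. Adenovirus-expressed human DIO3 enzyme is exposed to chemical for 3 h, n=3 plates. Iodinated chemicals, nitrite, iron or thiocyanate may interfere.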
structure (smiles),measurement,setting,value
Oc1cc(Cl)c(Cl)cc1Cl,outcome,[1],inactive
same,outcome,[2],inactive
CNC(=O)CSP(=O)(OC)OC,outcome,[3],inactive
same,outcome,[4],inactive
same,outcome,[5],inactive
same,outcome,[6],inactive
same,outcome,[7],inactive
same,outcome,[8],inactive
same,outcome,[9],inactive
same,outcome,[10],inactive
same,outcome,[11],inactive
same,AC50,[12],20.9 µM (active)
same,outcome,[13],inactive
same,outcome,[14],inactive
same,outcome,[15],inactive
same,outcome,[16],inactive
same,outcome,[17],inactive
FC(F)OCC(F)(F)C(F)(F)F,outcome,[3],inactive
same,outcome,[4],inactive
same,outcome,[5],inactive
same,outcome,[6],inactive
same,outcome,[7],inactive
same,outcome,[8],inactive
same,outcome,[9],inactive
same,outcome,[10],inactive
same,outcome,[11],inactive
same,outcome,[15],inactive
same,outcome,[16],inactive
O=S(=O)(F)C(F)(F)C(F)(F)C(F)(F)C(F)(F)F,outcome,[3],inactive
same,outcome,[4],inactive
same,outcome,[5],inactive
same,outcome,[6],inactive
same,outcome,[7],inactive
same,outcome,[8],inactive
same,outcome,[9],inactive
same,outcome,[10],inactive
same,outcome,[11],inactive
same,outcome,[18],inactive
same,outcome,[15],inactive
same,outcome,[16],inactive
CCCCCCCCCCCCc1cccc(S(=O)(=O)O)c1,AC50,DIO2 (gene 1734),90.4 µM (active)
same,AC50,DIO3 (gene 1735),38.1 µM (active)
same,outcome,[1],inactive
same,outcome,[2],inactive
O=C1c2ccccc2C(=O)C1C(=O)C(c1ccccc1)c1ccc(Cl)cc1 (configuration not stated),AC50,DIO2 (gene 1734),91.9 µM (active)
same,AC50,DIO3 (gene 1735),68.5 µM (active)
OCCCCO,outcome,[1],inactive
same,outcome,[2],inactive
O=S1(=O)OC(c2cc(Br)c(O)c(Br)c2)(c2cc(Br)c(O)c(Br)c2)c2ccccc21,AC50,DIO2 (gene 1734),36.4 µM (active)
same,AC50,DIO3 (gene 1735),13 µM (active)
O=S1OC[C@@H]2[C@H](CO1)[C@]1(Cl)C(Cl)=C(Cl)[C@@]2(Cl)C1(Cl)Cl (some centres not stated),outcome,[12],inactive
same,outcome,[14],inactive
same,AC50,[17],14.6 µM (active)
CC1(C)[C@H](C(=O)O[C@H](C#N)c2cccc(Oc3ccccc3)c2)[C@@H]1/C=C(\Cl)C(F)(F)F,outcome,[3],inactive
same,outcome,[4],inactive
same,outcome,[5],inactive
same,AC50,[6],1.35 µM (active)
same,AC50,[7],8.95 µM (active)
same,AC50,[8],12.9 µM (active)
same,outcome,[9],inactive
same,AC50,[10],12.9 µM (active)
same,AC50,[11],3.67 µM (active)
same,AC50,[13],22.7 µM (active)
same,AC50,[18],12.9 µM (active)
same,AC50,[15],1.4 µM (active)
same,AC50,[16],5.11 µM (active)
NC(=O)c1ccc(N)nc1,AC50,[3],8.66 µM (active)
same,AC50,[4],3.16 µM (active)
same,outcome,[5],inactive
same,AC50,[6],7.35 µM (active)
same,AC50,[7],4.53 µM (active)
same,AC50,[8],7.59 µM (active)
same,AC50,[9],7.69 µM (active)
same,AC50,[10],4.19 µM (active)
same,AC50,[11],6.23 µM (active)
same,AC50,[13],6.05 µM (active)
same,AC50,[18],8.53 µM (active)
same,AC50,[15],7.61 µM (active)
same,AC50,[16],4.57 µM (active)
O=C(Cc1ccccc1)OCCc1ccccc1,outcome,[2],inactive
OC(Cc1ccccc1Cl)(Cn1[nH]cnc1=S)C1(Cl)CC1 (configuration not stated),outcome,[3],inactive
same,AC50,[4],82.5 µM (active)
same,outcome,[5],inactive
same,AC50,[6],24.4 µM (active)
same,AC50,[7],50 µM (active)
same,AC50,[8],33.6 µM (active)
same,outcome,[9],inactive
same,AC50,[10],23.6 µM (active)
same,AC50,[11],82.3 µM (active)
same,AC50,[13],73.5 µM (active)
same,AC50,[18],71.3 µM (active)
same,AC50,[15],6.39 µM (active)
same,AC50,[16],21.5 µM (active)
same,AC50,[17],35.4 µM (active)
CS(=O)(=O)c1ccc(C(=O)C2C(=O)CCCC2=O)c(Cl)c1COCC(F)(F)F,outcome,[3],inactive
same,outcome,[4],inactive
same,outcome,[5],inactive
same,outcome,[6],inactive
same,outcome,[7],inactive
same,outcome,[8],inactive
same,outcome,[9],inactive
same,outcome,[10],inactive
same,outcome,[11],inactive
same,outcome,[18],inactive
same,outcome,[2],inactive
same,outcome,[15],inactive
same,outcome,[16],inactive
CN(C)C(=S)S,outcome,[1],inactive
O=[N+]([O-])c1ccc(Cl)c([N+](=O)[O-])c1,AC50,DIO2 (gene 1734),30.3 µM (active)
same,AC50,DIO3 (gene 1735),7.41 µM (active)
Clc1cccc(Cl)c1Cl,outcome,[2],inactive
N#Cc1cccnc1,outcome,[2],inactive
